Assay results taken from PubChem BioAssay (NCI).
The panel holds about 83,000 compounds, 20% with a hit somewhere; the sample as a whole holds those more often.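 Interpretation: 100, growth as untreated; towards 0, rising growth inhibition; 0, no net growth; 0 to -100, cell death. Compounds scoring below 10 were considered active.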 Values without a mark were called inactive. Active and inactive are the calls of the source.

system: SNB-19 CNS; experiment: NCI-60 one-dose screen, 48 h (100 = growth as untreated, 0 = no growth, -100 = all killed); conditions: 10 µM
Description: Growth inhibition of the SNB-19 human tumor cell line is measured as a screen for anti-cancer activity. Cells are grown in 96 well plates and exposed to the test compound for 48 hours. Compounds are tested at a single concentration, which is 10^-5 M for most compounds. The reported endpoint is percent growth (GI% or GIPRCNT), where numbers from 0 - 100% represent growth inhibition, and numbers from -100% - 0 represent cell death. For example, a value of 40 represents 60% growth inhibition. A value of 0 means no net growth occurred over the course of the experiment. A value of -40 indicates 40% of cells at the beginning of the experiment died by the end of the experiment. A value of -100 means all cells are dead at the end of the experiment.
NCI-60 Human Tumor Cell Lines Screen was performed using the standard one-dose NCI protocol, which is described in more detail at https://dtp.cancer.gov/discovery_development/nci-60/default.htm.
Compounds with GIPRCNT values below 10 were considered active. Activity score was based on GIPRCNT using the following formula: […]
Score is 0 for GIPRCNT values of 100 or above, 50 for GIPRCNT values of 0, and 100 for GIPRCNT values of -100.

Row | SMILES | growth
1 | CN1CCc2c(sc3ncnc(N/N=C/c4ccc5ccccc5c4)c23)C1 | 74.2%
2 | Brc1ccc(/C=N/Nc2ncnc3sc4c(c23)CCN(Cc2ccccc2)C4)cc1 | 99.9%
3 | N#Cc1c(-c2ccc(F)cc2)nc(SCc2ccc(F)cc2)nc1N1CCOCC1 | 43.7%
4 | Cc1ccc(-c2nc(Nc3ccc(S(N)(=O)=O)cc3)c3ccccc3n2)cc1 | 60.6%
5 | COc1cc(/C=C/C(=O)c2ccc(S(=O)(=O)NCCNc3nc(Nc4ccc(F)cc4)nc(N(C)C)n3)cc2)cc(OC)c1OC | 15.6%
6 | O=C(Cn1nc(-c2ccccc2)ccc1=O)NNC(=S)NC1CCCCC1 | 100%
7 | Nc1n[nH]c2cccc(C#Cc3cccc(NC(=O)Nc4cc(C(F)(F)F)cc(C(F)(F)F)c4)c3)c12 | -19.7% (active)
8 | O=C(Nc1ccc(F)c(Cl)c1)c1cc(-c2ccc(F)cc2F)ccc1O | 13%
9 | COc1ccc(-c2cc(-c3cc(C(=O)c4ccc(Br)cc4)n4ccc(C)cc34)nc(N)c2C#N)cc1 | 91.3%
10 | CN1CCN(Cc2ccc(NC(=O)c3cncc(C#Cc4cnc5ccc(N[C@H]6CCOC6)nn45)c3)cc2C(F)(F)F)CC1 | -98.8% (active)
11 | O=C(Nc1nc2ccc([N+](=O)[O-])cc2s1)Nc1cc(Cl)ccc1I | 4.09% (active)
12 | O=C(CNc1nc(-c2ccccc2)cs1)Nc1ccc([N+](=O)[O-])cc1Cl | 43.8%
13 | CNC(=O)c1cc(-c2ccc(NC(=O)Nc3ccc(C)cc3)cc2)nc2cccnc12 | 91.7%
14 | CC(=O)c1ccc(NC(=O)NCn2c(=O)[nH]c3ccccc3c2=O)cc1 | 90.4%
15 | Cc1ccc(F)cc1N/C=c1\s/c(=C(\C#N)C(=O)Nc2ccccc2)n(-c2ccccc2)c1=O | 36.2%
16 | CC1(C)CC[C@]2(C(=O)N3CCOCC3)CC[C@]3(C)C(=CC[C@@H]4[C@@]5(C)CC[C@H](NCO)C(C)(C)[C@@H]5CC[C@]43C)[C@H]2C1 | -95.8% (active)
17 | COc1cc(C2CC(c3ccccc3)=Nc3c(N)nc(N)nc3N2)ccc1Oc1nc(Nc2ccc(F)cc2)nc(N(C)C)n1 (stereo not given) | 62.2%
18 | Cc1ccc(C(=O)CSc2nnc(-c3c[nH]c4ccccc34)n2-c2ccccc2)cc1 | 19.7%
19 | O=C(Cn1cc(CSc2nnc3oc4ccccc4n23)nn1)Nc1cccc(Cl)c1 | 74.5%
20 | CC(C)CCSc1nc(NC2CC2)c(C#N)c(-c2ccc(C(C)C)cc2)n1 | 98.6%

Row | SMILES | growth
21 | Cc1ccc([N+](=O)[O-])c(C(=O)Nc2ccc(-c3ccc4c(c3)NC(=O)/C4=C\c3ccc[nH]3)cc2)c1 | 30.6%
22 | O=c1cc(-c2ccccc2)oc2cc(OCCCCNCc3ccccc3)cc(O)c12 | 67.2%
23 | CCCn1c(=O)c2[nH]c(-c3ccc(OCc4nc5ccc(C#N)cc5[nH]4)cc3)nc2n(CCC)c1=O | 80.8%
24 | O=C1Nc2cc(-c3ccc(NC(=O)c4cccc([N+](=O)[O-])c4)cc3)ccc2/C1=C/c1ccc[nH]1 | 94.5%
25 | COc1cccc(-c2ccc(/C=N/NC(=O)c3[nH]c4ccc(Br)cc4c3-c3ccccc3)o2)c1 | 40.3%
26 | O=C(CSc1nnc(-c2ccc3nc(-c4ccc(Cl)cc4)[nH]c3c2)o1)Nc1ccc(Br)cc1 | -26.6% (active)
27 | O=C(c1ccc(O)cc1)C1[C@H](c2ccccc2Br)[C@@H](c2ccccc2)NC12C(=O)Nc1ccc(Cl)cc12 (stereo not given in full) | 17.2%
28 | COc1ccc(OC)c(-c2cc(-c3c[nH]c4ccccc34)nc(N)c2C#N)c1 | 11.6%
29 | Cc1ccc(CSc2nc(Cl)c(C#N)c(-c3ccc(F)cc3)n2)cc1 | 89.3%
30 | C=C1CC[C@H](C(=C)C)[C@H]2C=C(C)C(=O)C3=C(C(=O)[C@@](C)(O)C3)[C@H]12 | -90.9% (active)
31 | COc1cnc2c(c1)C(=O)c1c-2n(CCCNCCO)c(=O)c2cc(OC)c(OC)cc12 | 18.7%
32 | CN1CCN(c2ccc(Nc3nc(N4CCN(S(=O)(=O)c5ccc(Cl)cc5)CC4)c4sccc4n3)cc2)CC1 | 28.4%
33 | CC(=O)Nc1ccc(-c2cn(-c3cccc(C(=O)Nc4ccc(F)c(C(F)(F)F)c4)c3)nn2)cn1 | 43.8%
34 | CCCn1c(=O)c2[nH]c(-c3ccc(OCc4nc5ccc(C(F)(F)F)cc5[nH]4)cc3)nc2n(CCC)c1=O | 71.5%
35 | CC(=O)Nc1nc(-c2ccc(N3CCN(C)CC3)c(NS(=O)(=O)c3ccc(C(F)(F)F)cc3)c2)cs1 | 45.6%
36 | CN1CCN(c2ccc(Nc3nc(NCCCNC(=O)c4ccc(Cl)cc4)c4sccc4n3)cc2)CC1 | 104%
37 | O=c1[nH]c2ccccc2cc1CSc1ccc(Nc2nccc(-c3ccc(C(F)(F)F)cc3)n2)cc1 | 33.1%
38 | Oc1ccc(/C=C2\CCCc3cc4ccc(O)cc4[o+]c32)c(O)c1 | 58%
39 | CC(=O)c1cc(C(=O)c2ccc3c(c2)NC(=O)CO3)n2ccc3ccccc3c12 | 69.6%
40 | O=c1oc2ccccc2cc1-c1csc(N=Nc2c(O)[nH]c3ccc(Br)cc23)n1 | 29%
